Consider 16 compounds from PubChem BioAssay (Tox21).

Activity calls are given as the source filed them. Where a call stands in place of a potency, no number is given. Calls follow the shape of the dose curve; as a rule, active = well fitted curve in the direction sought with a large enough effect in the repeat runs; inconclusive = weak or mixed curves; inactive = flat fitted curve, though single readings scatter.

This test is described as follows: qHTS assay to test for compound auto fluorescence at 590 nm (red) in HEK293 cell free culture (AID 720683). The conditions noted are these: cell-free medium autofluorescence, Ex540/Em590 red; series mostly up to 46 µM. An outline of the steps: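 Red-channel autofluorescence of compounds in culture medium (DMEM, 10% FBS), no cells, measured at 540/590 nm. Rose Bengal sodium is the reference fluorophore for equivalence.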
Consider `CC(C)(C)CC(C)(C)c1cc(Cc2cc(C(C)(C)CC(C)(C)C)cc(-n3nc4ccccc4n3)c2O)c(O)c(-n2nc3ccccc3n2)c1`, for which the Potency entry is “inactive”.

For the compound `CCCC(=O)N1CCCN(c2nc(N)c3cc(OC)c(OC)cc3n2)CC1`, the Potency entry is “inactive”.

For `COCC1=C(C(=O)OC(C)OC(=O)OC(C)C)N2C(=O)[C@@H](NC(=O)/C(=N\OC)c3csc(N)n3)[C@H]2SC1` (stereo partly specified), the Potency entry is “inactive”.

As to `CN1CCC(OC(=O)C(Oc2ccc(Cl)cc2)Oc2ccc(Cl)cc2)CC1`, the Potency result was “inactive”.

With `CC(C)[C@@H](C)/C=C/[C@@H](C)[C@H]1CC[C@H]2/C(=C/C=C3\C[C@@H](O)CC[C@@H]3C)CCC[C@]12C`, the Potency entry was “inactive”.

With `O=C1c2ccccc2C(=O)C1c1ccc(Cl)cc1`, the Potency entry was “inactive”.

With `O=C(CCCN1CCC(n2c(=S)[nH]c3ccccc32)CC1)c1ccc(F)cc1`, the Potency entry is “inactive”.

As to `CC1(C)[C@@H]2CC[C@@]1(C)[C@H](OC(=O)CSC#N)C2`, the Potency entry is “inactive”.

In the case of `CN1CCC(CN2c3ccccc3Sc3ccccc32)C1` (stereo unspecified), the Potency result was “inactive”.

Turning to `CC(C)Cc1ccc([C@@H](C)C(=O)NS(C)(=O)=O)cc1`, the Potency result was “inactive”.

Consider `CC(C)N1CCN(c2ccc(OC[C@H]3CO[C@](Cn4cncn4)(c4ccc(Cl)cc4Cl)O3)cc2)CC1`, for which the Potency entry is “inactive”.

Turning to `Cc1ccc(C2(O)CCN(CCCC(=O)c3ccc(F)cc3)CC2)cc1`, the Potency result is “inactive”.

As for `CCN(CC)CCOCCOC(=O)C(CC)(CC)c1ccccc1`, the Potency entry was “inactive”.

Turning to `CCC(=O)c1ccc2c(c1)N(CCCN1CCN(CCO)CC1)c1ccccc1S2`, the Potency entry is “inactive”.

As for `O=S(O)CNc1ccc(S(=O)(=O)c2ccc(NCS(=O)O)cc2)cc1`, the Potency entry is “inactive”.

On to `CCCCCCCCCCCCCCCCOCCOCCOCCOCCOCCOCCOCCOCCOCCOCCOCCOCCOCCOCCOCCOCCOCCOCCOCCOCCO`, for which the Potency result is “inactive”.
